Data taken from PubChem BioAssay (NCI).
About 83,000 compounds went through this panel and 20% of them were active in at least one assay; those are over-represented in the sample as a whole.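 48-hour exposure, single concentration, 96-well plates; percent growth endpoint where 0 means no net growth. Active: below 10.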 The source made the active and inactive calls.

Test system: A498 renal
Test: NCI-60 one-dose screen, 48 h (100 = growth as untreated, 0 = no growth, -100 = all killed)
Settings: 10 µM unless noted

Row | Structure (SMILES) | growth
1 | C1=C\COCc2cc(ccc2OCCN2CCCC2)Nc2nccc(n2)-c2cccc(c2)COC/1 | -43.3% (active)
2 | FC(F)c1nc2ccccc2n1-c1nc(N2CCOCC2)nc(N2CCOCC2)n1 | -82.4% (active)
3 | Cc1cnc(Nc2ccc(OCCN3CCCC3)cc2)nc1Nc1cccc(S(=O)(=O)NC(C)(C)C)c1 | -95.3% (active)
4 | C=CC(=O)Nc1cc2c(Nc3ccc(F)c(Cl)c3)ncnc2cc1OCCCN1CCOCC1 | -29.3% (active)
5 | COc1cc2c(cc1OCCCN1Cc3ccc(OCCCCC(=O)N4CCC(CCN5CCCC5)CC4)cc3C1)N=C(N)C21CCCC1 | 78.8% (inactive)
6 | COc1cc(Nc2ncc(F)c(Nc3ccc4c(n3)N(COP(=O)(O)O)C(=O)C(C)(C)O4)n2)cc(OC)c1OC | -70.9% (active)
7 | CNC(=O)c1cc(Oc2cccc3nc(Nc4ccc(Cl)c(F)c4)ccc23)ccn1 | 83.8% (inactive)
8 | C[C@@H](Oc1cc(C(=O)Nc2ccc(C(=O)N3CCN(C)CC3)cc2)nnc1N)c1c(Cl)ccc(F)c1Cl | 65% (inactive)
9 | NC1(c2ccc(-c3nc4ccn5c(=O)[nH]nc5c4cc3-c3ccccc3)cc2)CCC1 | -62.8% (active)
10 | C=CC(=O)N1CCC[C@@H](n2nc(-c3ccc(Oc4ccccc4)cc3)c3c(N)ncnc32)C1 | -17.1% (active)
11 | Cn1ccnc1C(=O)/C=C/c1ccc(CC(=O)Nc2ccc(C(F)(F)F)cc2)cc1 | 64.5% (inactive)
12 | CCNC(=O)Nc1nc2ccc(Oc3ccnc(C(=O)NC)c3)cc2s1 | 69.9% (inactive)
13 | O=C(Cn1cncn1)Nc1ccc(-c2nc3ccccc3s2)cc1 | 88.4% (inactive)
14 | Cc1ccc(NC(=O)Nc2ccc(Nc3ncnc4sc5c(c34)CCOC5)cc2)cc1Cl | 90.4% (inactive)
15 | Cc1cc2c(F)c(Oc3ncnn4cc(OC[C@@H](C)OC(=O)[C@H](C)N)c(C)c34)ccc2[nH]1 | 21.7% (inactive)
16 | CC(C)(C)c1nc(-c2cccc(NS(=O)(=O)c3c(F)cccc3F)c2F)c(-c2ccnc(N)n2)s1 | 135% (inactive)
17 | COC(=O)Nc1nc2ccc(C(=O)c3ccc(N(C)C4COC4)cc3)cc2[nH]1 | 10% (inactive)
18 | CO[C@H]1C[C@@H]2CC[C@@H](C)[C@@](O)(O2)C(=O)C(=O)N2CCCC[C@H]2C(=O)O[C@H]([C@H](C)C[C@@H]2CC[C@@H](OC(=O)C(C)(CO)CO)[C@H](OC)C2)CC(=O)[C@H](C)/C=C(\C)[C@@H](O)[C@@H](OC)C(=O)[C@H](C)C[C@H](C)\C=C/C=C/C=C/1C | 8.36% (active)
19 | CO[C@@H](C)Cn1c(=O)n(C)c2cnc3ccc(-c4cncc(C(C)(C)O)c4)cc3c21 | -55.5% (active)
20 | NC1=Nc2cc(OCCCN3Cc4ccccc4C3)c(OCC3CC3)cc2C12CCCC2 | 68.4% (inactive)
21 | COc1cc2c(Oc3ccc(NC(=O)C4(C(=O)Nc5ccc(F)cc5)CC4)cc3F)ccnc2cc1OCCCN1CCOCC1 | -92.4% (active)
22 | Cc1c(NC(=O)OC[C@@H]2COCCN2)cn2ncnc(Nc3ccc4c(cnn4Cc4cccc(F)c4)c3)c12 | -68.8% (active)
23 | Cc1nc(NC(=O)N2CCC[C@H]2C(N)=O)sc1-c1ccnc(C(C)(C)C(F)(F)F)c1 | 1.67% (active)
24 | COc1cc(NCCCN)c2ncccc2c1 | 56.9% (inactive)
25 | Cc1cc(Nc2ncc(Cl)c(Nc3ccccc3S(=O)(=O)C(C)C)n2)c(OC(C)C)cc1C1CCNCC1 | 40.2% (inactive)

Test system: CCRF-CEM leukemia
Test: as above
Settings: 10 µM unless noted

Row | Structure (SMILES) | growth
26 | O=C1C=CC2(NN=C(c3ccccc3)N2c2ccc(Cl)cc2)c2cccc(O)c21 (centres undefined) | 83.1% (inactive)
27 | CNC(=O)c1ccc(Nc2ncc(C(F)(F)F)c(NCc3nccnc3N(C)S(C)(=O)=O)n2)cc1 | 4.49% (active)
28 | CN(C)C/C=C/C(=O)Nc1cc2c(Nc3ccc(F)c(Cl)c3)ncnc2cc1O[C@H]1CCOC1 | 6.13% (active)
29 | COc1cc(Nc2c(C#N)cnc3cc(OCCCN4CCN(C)CC4)c(OC)cc23)c(Cl)cc1Cl | 38.9% (inactive)
30 | Cc1oc2c(C(=O)N/N=C\c3ccc(O)cc3O)c[nH]c2c1C | 23.9% (inactive)
31 | COc1c(OCCCN2CCOCC2)ccc2c3n(c(=NC(=O)c4cnc(N)nc4)nc12)CCN3 | 17.7% (inactive)
32 | c1cn2cc(-c3ccc4cn[nH]c4c3)nc(Nc3ccc(N4CCOCC4)cc3)c2n1 | 66.9% (inactive)
33 | CN1CCN(CCOc2cc(OC3CCOCC3)c3c(Nc4c(Cl)ccc5c4OCO5)ncnc3c2)CC1 | 84.3% (inactive)
34 | O=C(Cc1ccc(-c2ccc(OCCN3CCOCC3)cc2)cn1)NCc1ccccc1 | 9.96% (active)
35 | COc1ccc(F)c(F)c1C(=O)c1cnc(NC2CCN(S(C)(=O)=O)CC2)nc1N | 7.13% (active)
36 | CCOc1ccc(N=C(C)Nc2ccc(OCC)cc2)cc1 | 88% (inactive)
37 | C[C@@H]1COC(Nc2ccc3ncnc(Nc4ccc(OCc5nccs5)c(Cl)c4)c3c2)=N1 | 24.7% (inactive)
38 | CCCCCC(=O)OCc1ccc(Cl)c(Cl)c1 | 109% (inactive)
39 | C=CC(=O)Nc1cccc(Oc2nc(Nc3ccc(N4CCN(C)CC4)cc3)nc3ccsc23)c1 | 1.89% (active)
40 | C1=C\COCc2cc(ccc2OCCN2CCCC2)Nc2nccc(n2)-c2cccc(c2)COC/1 | 4.28% (active)
41 | FC(F)c1nc2ccccc2n1-c1nc(N2CCOCC2)nc(N2CCOCC2)n1 | 8.99% (active)
42 | Cc1cnc(Nc2ccc(OCCN3CCCC3)cc2)nc1Nc1cccc(S(=O)(=O)NC(C)(C)C)c1 | 1.67% (active)
43 | C=CC(=O)Nc1cc2c(Nc3ccc(F)c(Cl)c3)ncnc2cc1OCCCN1CCOCC1 | 4.44% (active)
44 | COc1cc2c(cc1OCCCN1Cc3ccc(OCCCCC(=O)N4CCC(CCN5CCCC5)CC4)cc3C1)N=C(N)C21CCCC1 | 61.3% (inactive)
45 | COc1cc(Nc2ncc(F)c(Nc3ccc4c(n3)N(COP(=O)(O)O)C(=O)C(C)(C)O4)n2)cc(OC)c1OC | 29.9% (inactive)

Row | Structure (SMILES) | growth
46 | CNC(=O)c1cc(Oc2cccc3nc(Nc4ccc(Cl)c(F)c4)ccc23)ccn1 | 91.3% (inactive)
47 | C[C@@H](Oc1cc(C(=O)Nc2ccc(C(=O)N3CCN(C)CC3)cc2)nnc1N)c1c(Cl)ccc(F)c1Cl | 55.9% (inactive)
48 | NC1(c2ccc(-c3nc4ccn5c(=O)[nH]nc5c4cc3-c3ccccc3)cc2)CCC1 | 1.33% (active)
49 | C=CC(=O)N1CCC[C@@H](n2nc(-c3ccc(Oc4ccccc4)cc3)c3c(N)ncnc32)C1 | 54.8% (inactive)
50 | Cn1ccnc1C(=O)/C=C/c1ccc(CC(=O)Nc2ccc(C(F)(F)F)cc2)cc1 | 8.58% (active)
51 | CCNC(=O)Nc1nc2ccc(Oc3ccnc(C(=O)NC)c3)cc2s1 | 62.8% (inactive)
52 | O=C(Cn1cncn1)Nc1ccc(-c2nc3ccccc3s2)cc1 | 105% (inactive)
53 | Cc1ccc(NC(=O)Nc2ccc(Nc3ncnc4sc5c(c34)CCOC5)cc2)cc1Cl | 90.3% (inactive)
54 | Cc1cc2c(F)c(Oc3ncnn4cc(OC[C@@H](C)OC(=O)[C@H](C)N)c(C)c34)ccc2[nH]1 | 45.4% (inactive)
55 | CC(C)(C)c1nc(-c2cccc(NS(=O)(=O)c3c(F)cccc3F)c2F)c(-c2ccnc(N)n2)s1 | 59% (inactive)
56 | COC(=O)Nc1nc2ccc(C(=O)c3ccc(N(C)C4COC4)cc3)cc2[nH]1 | 15.9% (inactive)
57 | CO[C@H]1C[C@@H]2CC[C@@H](C)[C@@](O)(O2)C(=O)C(=O)N2CCCC[C@H]2C(=O)O[C@H]([C@H](C)C[C@@H]2CC[C@@H](OC(=O)C(C)(CO)CO)[C@H](OC)C2)CC(=O)[C@H](C)/C=C(\C)[C@@H](O)[C@@H](OC)C(=O)[C@H](C)C[C@H](C)\C=C/C=C/C=C/1C | 16.2% (inactive)
58 | CO[C@@H](C)Cn1c(=O)n(C)c2cnc3ccc(-c4cncc(C(C)(C)O)c4)cc3c21 | 10.4% (inactive)
59 | NC1=Nc2cc(OCCCN3Cc4ccccc4C3)c(OCC3CC3)cc2C12CCCC2 | 37% (inactive)
60 | COc1cc2c(Oc3ccc(NC(=O)C4(C(=O)Nc5ccc(F)cc5)CC4)cc3F)ccnc2cc1OCCCN1CCOCC1 | -3.58% (active)
61 | Cc1c(NC(=O)OC[C@@H]2COCCN2)cn2ncnc(Nc3ccc4c(cnn4Cc4cccc(F)c4)c3)c12 | 6.97% (active)
62 | Cc1nc(NC(=O)N2CCC[C@H]2C(N)=O)sc1-c1ccnc(C(C)(C)C(F)(F)F)c1 | 35.9% (inactive)
63 | COc1cc(NCCCN)c2ncccc2c1 | 92.5% (inactive)
64 | Cc1cc(Nc2ncc(Cl)c(Nc3ccccc3S(=O)(=O)C(C)C)n2)c(OC(C)C)cc1C1CCNCC1 | -47.5% (active)
